Measurements reported in article PMC5540273 (PLoS ONE, 2017).

Assays:
Details in all cases: concentration: 1 μM, replicates: in singlicate; n = 1
[1] = test system: RPS6KA4(Kin.Dom.1-N-terminal)
[2] = test system: RPS6KA4(Kin.Dom.2-C-terminal)
[3] = test system: RPS6KA5(Kin.Dom.1-N-terminal)
[4] = test system: RPS6KA5(Kin.Dom.2-C-terminal)
[5] = test system: T1, RSK1(Kin.Dom.1-N-terminal)
T1 construct: gene RPS6KA1

[6] = test system: T2, RSK1(Kin.Dom.2-C-terminal)
T2 construct: gene RPS6KA1

[7] = test system: T3, RSK2(Kin.Dom.1-N-terminal)
T3 construct: gene RPS6KA3

[8] = test system: T4, RSK2(Kin.Dom.2-C-terminal)
T4 construct: gene RPS6KA3

[9] = test system: T5, RSK3(Kin.Dom.1-N-terminal)
T5 construct: gene RPS6KA2

[10] = test system: T6, RSK3(Kin.Dom.2-C-terminal)
T6 construct: gene RPS6KA2
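Further: KINOMEscan kinase panel screen.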

| SMILES | %Inh [1] | %Inh [2] | %Inh [3] | %Inh [4] | %Inh [5] | %Inh [6] | %Inh [7] | %Inh [8] | %Inh [9] | %Inh [10] |
| --- | --- | --- | --- | --- | --- | --- | --- | --- | --- | --- |
| COc1cc(Nc2nccc(N3CCC(NC(=O)c4cc5ccccc5s4)C3)n2)cc(OC)c1OC (centres unmarked) [GSK1379760] | 0% | 0% | 5% | 4% | 16% | 46% | 0% | 18% | 0% | 0% |
| COc1ccc(-c2coc3ccc(-c4nnc(SCc5ccc(OC)c(C(F)(F)F)c5)o4)cc23)cc1 | 9% | 15% | 0% | 0% | 1% | 17% | 14% | 19% | 16% | 19% |
| Cc1ccc(F)c(C(=O)Nc2cccc(-c3nn4ccccc4c3-c3ccnc(Nc4cccc(F)c4)n3)c2)c1F [GSK361061] | 34% | 0% | 21% | 0% | 65% | 7% | 4% | 0% | 0% | 7% |
| O=C(Nc1n[nH]c2nc(-c3ccc(O)cc3)ccc12)C1CC1 [SB-710363] | 8% | 99.5% | 0% | 53% | 14% | 64% | 52% | 0% | 12% | 0% |
| Cc1cccc(Nc2nc(N[C@H]3CCNC3)ncc2C(N)=O)c1.Cl [GSK2197149] | 0% | 0% | 2% | 0% | 22% | 31% | 31% | 0% | 23% | 4% |
| COc1ccc(Nc2nccc(N3CCC(NC(=O)Nc4cccc(OC)c4)C3)n2)cc1 (centres unmarked) [GSK1379742] | 15% | 0% | 10% | 0% | 0% | 0% | 15% | 1% | 0% | 0% |
| Cc1occc1-c1ncc(OC[C@@H](N)Cc2c[nH]c3ccccc23)cc1-c1ccc2[nH]nc(C)c2c1.O=C(O)C(F)(F)F [GSK682037] | 8% | 0% | 49% | 0% | 7% | 0% | 79% | 0% | 22% | 0% |
| COc1cc(Nc2nccc(-c3c(-c4cccc(NC(=O)c5c(F)cccc5F)c4)nn4ccccc34)n2)cc(OC)c1OC [GSK323521] | 25% | 0% | 27% | 0% | 5% | 14% | 32% | 47% | 25% | 9% |
| O=C(Nc1cccc(-c2nn3ccccc3c2-c2ccnc(Nc3cccc(F)c3)n2)c1)c1c(F)ccc(F)c1Cl [GSK357952] | 15% | 0% | 28% | 20% | 63% | 14% | 18% | 8% | 24% | 0% |
| O=C(NC1CCN(c2ccnc(Nc3ccc(F)cc3)n2)C1)c1cc2ccccc2s1 (centres unmarked) [GSK1379716] | 17% | 0% | 29% | 0% | 22% | 13% | 4% | 0% | 20% | 4% |
| Cn1cc(-c2[nH]c3cc(NC(=O)[C@H](N)C4CCCCC4)cc4c3c2C=NNC4=O)cn1 | 96.8% | 96.2% | 34% | 59% | 60% | 72% | 85% | 0% | 65% | 5% |
| c1ccc(Oc2ccc(Nc3ccnc4cc(-c5ccc(CNCCN6CCOCC6)o5)ccc34)cc2)nc1 [GW567145] | 0% | 0% | 0% | 0% | 93.3% | 0% | 0% | 0% | 0% | 0% |
| CN(c1ccc(NC(=O)Nc2cc(C(F)(F)F)ccc2F)cc1)c1ccnc(Nc2ccc(S(N)(=O)=O)cc2)n1 [GW809893] | 26% | 1% | 14% | 4% | 100% | 0% | 8% | 28% | 35% | 0% |
| O=C(Nc1cccc(Oc2ccc3nc(NC(=O)C4CC4)cn3n2)c1)c1ccccc1C(F)(F)F | 35% | 0% | 0% | 17% | 6% | 0% | 0% | 55% | 6% | 0% |
| COc1ccc(CNC(=O)NC2CCN(c3ccnc(Nc4ccc(F)cc4)n3)CC2)cc1 [GSK1379788] | 0% | 0% | 7% | 9% | 18% | 0% | 0% | 5% | 0% | 0% |
| CCCCc1nn2ncccc2c1-c1ccnc(Nc2ccc(N3CCN(C)CC3)cc2)n1 [GW684941] | 8% | 0% | 0% | 43% | 0% | 31% | 71% | 20% | 5% | 0% |
| CCc1ccc(-c2ccc3c(c2)-c2c(cnn2C)S(=O)(=O)N3C)cc1 | 5% | 0% | 7% | 0% | 10% | 0% | 0% | 29% | 17% | 13% |
| COc1cccc(C(=O)Nc2cccc(Oc3ccc4nc(NC(=O)C5CC5)cn4n3)c2)c1 | 40% | 10% | 0% | 19% | 0% | 12% | 9% | 0% | 5% | 1% |
| COc1cccc(NC(=O)NC2CCN(c3ccnc(Nc4cc(OC)c(OC)c(OC)c4)n3)C2)c1 (centres unmarked) [GSK1379763] | 0% | 0% | 0% | 35% | 12% | 4% | 0% | 8% | 12% | 0% |
| COC(=O)Nc1nc2cc(Oc3ccc(NC(=O)Nc4cc(C(F)(F)F)ccc4F)cn3)ccc2[nH]1.Cl.Cl [GW681170] | 9% | 0% | 21% | 7% | 0% | 50% | 0% | 0% | 0% | 17% |
| O=C(Nc1cccc(-c2nn3ccccc3c2-c2ccnc(Nc3cccc(C(F)(F)F)c3)n2)c1)c1c(F)cccc1F [GSK292658] | 10% | 0% | 18% | 0% | 81% | 0% | 3% | 5% | 0% | 14% |
| O=C(O)C(F)(F)F.O=C(O)C(F)(F)F.O=c1[nH]ccc2nc(N[C@@H]3CCCNC3)nc(Nc3ccc(S(=O)(=O)N4CCOCC4)cc3)c12 [GSK2177277] | 98.7% | 98.5% | 77% | 74% | 96% | 75% | 99.7% | 11% | 99.3% | 90.2% |
| COc1cccc(-c2ccc3c(NC(=O)C4CC4)n[nH]c3n2)c1 [SB-710903] | 2% | 0% | 20% | 12% | 20% | 0% | 0% | 22% | 6% | 1% |
| Fc1ccc(-c2ncn(C3CCNCC3)c2-c2ccnc(Oc3ccc(-c4ccccc4)cc3)n2)cc1 [SB-245391] | 12% | 0% | 0% | 6% | 27% | 0% | 34% | 41% | 0% | 0% |
| Nc1ncc(-c2cccnc2)c2scc(-c3ccc4c(c3)CCN4C(=O)Cc3ccccc3)c12 [GSK683281] | 24% | 0% | 21% | 0% | 21% | 1% | 0% | 24% | 14% | 0% |
| CN(C)Cc1ccc(-c2ccc3c(Nc4ccc(Oc5ccccn5)cc4)ccnc3c2)o1 [GW567148] | 2% | 0% | 4% | 0% | 0% | 0% | 1% | 0% | 0% | 0% |
| Nc1ncc(-c2ccc3nccc(-c4ccncc4)c3c2)cc1S(=O)(=O)N1CCOCC1 [GSK1627798] | 0% | 0% | 18% | 0% | 14% | 0% | 0% | 0% | 7% | 0% |
| Cl.Cl.NCC(NCc1ccc(-c2ccnc3[nH]ccc23)s1)c1ccccc1 (centres unmarked) [GSK1321565] | 16% | 57% | 32% | 53% | 25% | 0% | 36% | 0% | 39% | 14% |
| Oc1cc(Nc2ccnc3cc(I)ccc23)ccc1F [GW552771] | 0% | 0% | 5% | 0% | 0% | 29% | 13% | 26% | 0% | 0% |
